Target: T1, Methionyl-tRNA synthetase, putative (Leishmania donovani (strain BPK282A1)) (UniProt E9BF75)
T1 sequence (whole entry): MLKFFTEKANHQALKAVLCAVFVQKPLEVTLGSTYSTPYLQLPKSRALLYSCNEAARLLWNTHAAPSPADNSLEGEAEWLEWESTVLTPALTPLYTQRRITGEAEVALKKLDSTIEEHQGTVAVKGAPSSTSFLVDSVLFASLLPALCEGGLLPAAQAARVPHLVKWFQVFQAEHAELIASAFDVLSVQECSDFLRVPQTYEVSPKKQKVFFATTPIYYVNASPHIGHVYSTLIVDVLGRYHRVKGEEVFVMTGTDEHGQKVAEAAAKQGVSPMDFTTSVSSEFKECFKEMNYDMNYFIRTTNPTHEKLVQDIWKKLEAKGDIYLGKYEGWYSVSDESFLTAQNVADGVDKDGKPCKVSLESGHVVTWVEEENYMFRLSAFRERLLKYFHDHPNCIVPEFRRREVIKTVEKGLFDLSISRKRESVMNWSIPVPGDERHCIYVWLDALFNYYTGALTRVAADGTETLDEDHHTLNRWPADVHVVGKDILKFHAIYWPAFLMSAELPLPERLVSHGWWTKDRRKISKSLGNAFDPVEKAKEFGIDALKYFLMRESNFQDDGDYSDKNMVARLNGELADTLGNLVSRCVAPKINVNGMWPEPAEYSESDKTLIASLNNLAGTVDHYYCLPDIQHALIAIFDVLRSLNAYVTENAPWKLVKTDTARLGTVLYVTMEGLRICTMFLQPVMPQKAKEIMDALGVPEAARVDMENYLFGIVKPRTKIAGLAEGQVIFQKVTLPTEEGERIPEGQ
Experiment: Leishmania donovani Methionine tRNA synthetase (LdMetRS):v7. Dose response assay
Type: functional
Design: conc 80 nM, time 150 minutes

Cc1ccc(-c2cc(C(F)(F)F)nc(N3CCOCC3)n2)s1
PXC50 (MAX_EFFECT 10.18276762): < 4
PXC50 (MAX_EFFECT 14.09921671): < 4

CS(=O)(=O)N1CCN(c2ccc3c(F)cc(C(=O)NC4CCCC4)cn23)CC1
PXC50 (MAX_EFFECT 12.5): < 4
PXC50 (MAX_EFFECT 15.35087719): < 4

OCc1ccc(Cl)cc1Cl
PXC50 (MAX_EFFECT 13.11787072): < 3
PXC50 (MAX_EFFECT 18.35853132): < 3

NCc1ccc(Cl)cc1Cl
PXC50 (MAX_EFFECT 13.60691145): < 3
PXC50 (MAX_EFFECT 15.77946768): < 3

O=C(CC1CCCCC1)N1CCC(c2ncc3c(n2)CCNC3)CC1
PXC50 (MAX_EFFECT 14.51247166): < 4
PXC50 (MAX_EFFECT 29.90654206): < 4

CCN1CCN(c2nc(-c3cccc(OC)c3)cc(C(F)(F)F)n2)CC1
PXC50 (MAX_EFFECT 17.85714286): < 4
PXC50 (MAX_EFFECT 18.43434343): < 4

Nc1nc(CSc2nnc[nH]2)nc2sc3c(c12)CCCC3
PXC50 (MAX_EFFECT 21.33333333): < 4
PXC50 (MAX_EFFECT 26.98412698): < 4

Nc1noc2ccc(-c3cnc4ccc(NC5CC5)nn34)cc12
PXC50 (MAX_EFFECT 22.39185751): < 4
PXC50 (MAX_EFFECT 25.87719298): < 4

Cc1nc(N[C@@H](CC(C)C)C(=O)O)c2c3c(sc2n1)CCCC3
PXC50 (MAX_EFFECT 23.93617021): < 4
PXC50 (MAX_EFFECT 24.87046632): < 4

O=C1CN(c2nc(-c3cccnc3)nc3sc4c(c23)CCCC4)CCN1
PXC50 (MAX_EFFECT 24.0): < 4
PXC50 (MAX_EFFECT 26.98412698): < 4

CN(CCO)c1nc(-c2ccsc2)nc2sc3c(c12)CCCC3
PXC50 (MAX_EFFECT 26.13333333): < 4
PXC50 (MAX_EFFECT 28.04232804): < 4

CCc1cc2c(NC(C(=O)O)C(C)C)nc(-c3ccccc3)nc2s1 (stereo not given)
PXC50 (MAX_EFFECT 27.80748663): < 4
PXC50 (MAX_EFFECT 31.69398907): < 4

Cc1nc(N2CCC(CCN3CCCC3)CC2)c2ccsc2n1
PXC50 (MAX_EFFECT 38.29787234): < 4
PXC50 (MAX_EFFECT 38.86010363): < 4

CN(C)C(=O)c1ccc2ccc(N3CCN(CC4CC4)CC3)n2c1
PXC50 (MAX_EFFECT 43.08390023): < 4
PXC50 (MAX_EFFECT 51.58878505): < 4

CCN(CCO)c1nc(-c2ccsc2)nc2sc3c(c12)CCCC3
PXC50 (MAX_EFFECT 43.2): < 4
PXC50 (MAX_EFFECT 48.67724868): < 4

CS(=O)(=O)N1CCN(c2ccc3ccc(C(=O)NCC4(CO)CCCC4)cn23)CC1
PXC50 (MAX_EFFECT 45.93301435): < 4
PXC50 (MAX_EFFECT 48.99451554): < 4

CNS(=O)(=O)c1cc(C(C)C)c(Br)cc1C(C)C
PXC50 (MAX_EFFECT 9.649122807): < 4
PXC50 (MAX_EFFECT 14.58333333): < 4

O=C1NCCCC12CCN(c1nc3c(c(C(F)(F)F)n1)CCCC3)C2 (stereo not given)
PXC50 (MAX_EFFECT 4.081632653): < 4
PXC50 (MAX_EFFECT 6.313131313): < 4

Cc1cc(C(F)(F)F)nc(NCCc2ccccc2)n1
PXC50 (MAX_EFFECT 6.557377049): < 4
PXC50 (MAX_EFFECT 10.16042781): < 4

Cc1nnc(NCC2(c3ccccc3)CCOCC2)c(C#N)c1C
PXC50 (MAX_EFFECT 7.981220657): < 4
PXC50 (MAX_EFFECT 16.48148148): < 4

Cc1cc2c(N3CCN(CCO)CC3)nc(-c3cccnc3)nc2s1
PXC50 (MAX_EFFECT 11.05527638): < 4
PXC50 (MAX_EFFECT 12.53071253): < 4

Cc1nc(NCc2cccnc2)c2c3c(sc2n1)CC(C)CC3 (stereo not given)
PXC50 (MAX_EFFECT 20.10178117): < 4
PXC50 (MAX_EFFECT 27.4559194): < 4

CCC(CO)Nc1nc(CSc2ccccc2)nc2sc3c(c12)CCC3 (stereo not given)
PXC50 (MAX_EFFECT 27.86885246): < 4
PXC50 (MAX_EFFECT 29.94652406): < 4

CS(=O)(=O)N1CCN(c2ccc3ccc(C(=O)NCCS(=O)(=O)N4CCOCC4)cn23)CC1
PXC50 (BOTTOM 0.75923045, HILLSLOPE 2.636958023, MAX_EFFECT 55.02392344, TOP 52.30756256): 5
PXC50 (BOTTOM 6.938223691, HILLSLOPE 3.502169957, MAX_EFFECT 60.32906764, TOP 60.07357055): 4.85

CC(=O)N1CCN(C(=O)c2ccc3ccc(N4CCN(S(C)(=O)=O)CC4)n3c2)CC1
PXC50 (BOTTOM 3.542001412, HILLSLOPE 2.454286416, MAX_EFFECT 62.83018868, TOP 64.11209582): 4.91
PXC50 (BOTTOM 3.854741042, HILLSLOPE 2.302398718, MAX_EFFECT 55.70776256, TOP 55.14895524): 4.97

CNC(=O)CN(C)c1nc(C)nc2sc3c(c12)CCC3
PXC50 (MAX_EFFECT 5.291005291): < 4
PXC50 (MAX_EFFECT 6.4): < 4

OCCN1CCC(F)(F)C2(CCN(c3cnccn3)C2)C1 (stereo not given)
PXC50 (MAX_EFFECT 3.174603175): < 4
PXC50 (MAX_EFFECT 14.57943925): < 4

Cc1nc(N(Cc2ccncc2)CC2CCCO2)c2ccsc2n1 (stereo not given)
PXC50 (MAX_EFFECT 13.31592689): < 4
PXC50 (MAX_EFFECT 17.75456919): < 4

Cc1nccn1CCCn1cncc1-c1ccc2c(c1)CCCN2C
PXC50 (MAX_EFFECT 9.523809524): < 4
PXC50 (MAX_EFFECT 19.43925234): < 4

O=C(NCC1(O)CCC(F)(F)CC1)c1cc(=O)c2cc(F)ccc2o1
PXC50 (MAX_EFFECT 1.754385965): < 4
PXC50 (MAX_EFFECT 9.021113244): < 4
